Source: PubChem BioAssay AID1159580 (chemical genetic matrix, 2015)
Values joined by “and” are separate entries in the source; they are usually repeats but may differ in a detail not shown here. Equal values may be shown once. The whole screen tested about 5,500 compounds, of which about 2,000 (36%) were called active. Not shown: some 18% with an inconclusive outcome. No stated cut-off is given here; in the data, active means normalized growth mostly below about 0.91 (no sharp cut-off); inconclusive means no clear call, values can overlap the other calls; inactive means mostly above about 0.92. The list shows a part of the results.

Test: chemical genetic growth profiling, strain panel (AID 1159580);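 further: tested at 20 µM; growth read once vehicle control cultures reached saturation at 30 °C; 1 = growth at the plate median or of vehicle wells; lower values mean less growth of the strain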
Conditions: S. cerevisiae deletion strains, growth OD

Measured: normalized growth

COc1ccc2ccc(=O)oc2c1
inactive: locus YAL013W, strain DEP1, hits give low values 1.01 | locus YAL021C, strain ccr4, hits give low values 1 | locus YAL026C, strain drs2, hits give low values 1 | locus YAL030W, strain snc1, hits give low values 1 | locus YBL061C, strain skt5, hits give low values 1 | locus YBR009C, strain hhf1, hits give low values 1.02 | locus YBR021W, strain FUR4, hits give low values 0.997 | locus YBR023C, strain chs3, hits give low values 1.01 | locus YBR171W, strain sec66, hits give low values 0.988 | locus YBR229C, strain ROT2, hits give low values 1.02 | locus YBR231C, strain swc5, hits give low values 0.987 | locus YBR279W, strain paf1, hits give low values 1 | locus YCL011C, strain gbp2, hits give low values 0.98 | locus YCL016C, strain dcc1, hits give low values 1 | locus YCL029C, strain bik1, hits give low values 0.999 | locus YCL061C, strain MRC1, hits give low values 1 | locus YCL069W, strain vba3, hits give low values 0.988 | locus YCR088W, strain abp1, hits give low values 0.992 | locus YDL005C, strain med2, hits give low values 0.996 | locus YDL035C, strain GPR1, hits give low values 1.04 | locus YDL040C, strain nat1, hits give low values 1 | locus YDL074C, strain BRE1, hits give low values 1.04 | locus YDL101C, strain DUN1, hits give low values 1.01 | locus YDL185W, strain tfp1, hits give low values 1.03 | locus YDL192W, strain arf1, hits give low values 1.01 | locus YDR001C, strain nth1, hits give low values 0.991 | locus YDR069C, strain doa4, hits give low values 0.99 | locus YDR101C, strain arx1, hits give low values 0.985 | locus YDR137W, strain rgp1, hits give low values 0.977 | locus YDR150W, strain NUM1, hits give low values 1.01 | locus YDR159W, strain sac3, hits give low values 0.973 | locus YDR162C, strain NBP2, hits give low values 1.03 | locus YDR195W, strain ref2 1.01 | locus YDR297W, strain sur2, hits give low values 1 | locus YDR318W, strain mcm21, hits give low values 1.02 | locus YDR334W, strain swr1, hits give low values 0.987 | locus YDR335W, strain msn5, hits give low values 0.998 | locus YDR388W, hits give low values 1.04 | locus YDR392W, strain spt3, hits give low values 0.964 | locus YDR502C, strain sam2, hits give low values 1.02 | locus YEL003W, strain gim4, hits give low values 1.01 | locus YEL037C, strain rad23, hits give low values 1 | locus YEL061C, strain CIN8 (second series), hits give low values 0.983 | locus YEL061C, strain CIN8, hits give low values 1.01 | locus YER015W, strain faa2, hits give low values 1 | locus YER016W, strain bim1, hits give low values 1 | locus YER110C, hits give low values 1.02 | locus YER111C, strain swi4, hits give low values 0.998 | locus YER155C, strain BEM2 (second series), hits give low values 0.97 | locus YER155C, strain BEM2, hits give low values 1 | locus YER167W, strain BCK2, hits give low values 1.01 | locus YFR010W, strain ubp6, hits give low values 0.98 | locus YGL078C, strain dbp3, hits give low values 1.01 | locus YGL086W, strain mad1, hits give low values 1.02 | locus YGL167C, strain pmr1, hits give low values 1.02 | locus YGL173C, strain kem1, hits give low values 1.02 | locus YGL227W, strain vid30, hits give low values 0.983 | locus YGL240W, strain doc1, hits give low values 0.973 | locus YGL248W, strain PDE1, hits give low values 1.05 | locus YGL253W, strain hxk2, hits give low values 0.986 | locus YGR135W, strain pre9, hits give low values 1.01 | locus YGR252W, strain gcn5, hits give low values 0.964 | locus YHR013C, strain ard1, hits give low values 1.04 | locus YHR027C, strain rpn1, hits give low values 0.999 | locus YHR030C, strain SLT2, hits give low values 1.02 and 0.994 | locus YHR079C, strain IRE1 (second series), hits give low values 1.01 | locus YHR079C, strain IRE1, hits give low values 0.997 | locus YHR094C, strain hxt1, hits give low values 1.04 | locus YHR129C, strain ARP1, hits give low values 1.02 | locus YHR142W, strain chs7, hits give low values 1.01 | locus YHR200W, strain rpn10, hits give low values 1.01 | locus YIL066C, strain RNR3, hits give low values 1.02 | locus YIL073C, strain SPO22, hits give low values 1.11 | locus YIL125W, strain kgd1, hits give low values 1.03 | locus YIR030C, strain dcg1, hits give low values 1.01 | locus YJL092W, strain hpr5, hits give low values 0.998 | locus YJL095W, strain BCK1 (second series), hits give low values 1.01 | locus YJL095W, strain BCK1, hits give low values 1.01 and 1.02 | locus YJL115W, strain asf1, hits give low values 0.992 | locus YJL129C, strain trk1, hits give low values 0.99 | locus YJL134W, strain LCB3, hits give low values 1.01 | locus YJL154C, strain vps35, hits give low values 0.999 | locus YJL164C, strain tpk1, hits give low values 1.02 | locus YJL166W, strain qcr8, hits give low values 1.01 | locus YJL168C, strain set2, hits give low values 1.02 | locus YJL187C, strain SWE1 (second series), hits give low values 1.02 | locus YJL187C, strain SWE1, hits give low values 0.995 | locus YJR066W, strain TOR1, hits give low values 0.934 | locus YKL009W, strain mrt4, hits give low values 1 | locus YKL068W, hits give low values 1.04 | locus YKL085W, strain MDH1 (second series), hits give low values 1.02 | locus YKL085W, strain MDH1, hits give low values 1.02 | locus YKL160W, strain elf1, hits give low values 1.02 | locus YKR001C, strain vps1, hits give low values 1.03 | locus YKR026C, strain gcn3, hits give low values 0.98 | locus YKR091W, strain srl3, hits give low values 1.02 | locus YLL001W, strain dnm1, hits give low values 0.985 | locus YLL026W, hits give low values 1 | locus YLL041C, strain sdh2, hits give low values 0.996 | locus YLR027C, strain aat2, hits give low values 0.992 | locus YLR039C, strain RIC1, hits give low values 1.15 | locus YLR058C, strain SHM2, hits give low values 1.02 | locus YLR102C, strain apc9, hits give low values 1.03 | locus YLR113W, strain HOG1, hits give low values 1.02 | locus YLR221C, strain rsa3, hits give low values 0.987 | locus YLR258W, strain gsy2, hits give low values 1.02 | locus YLR262C, strain YPT6 (second series), hits give low values 1.02 | locus YLR268W, strain sec22, hits give low values 1.02 | locus YLR320W, strain mms22, hits give low values 0.993 | locus YLR330W, strain CHS5, hits give low values 1.03 | locus YLR342W, strain FKS1 (second series), hits give low values 1.05 | locus YLR342W, strain FKS1, hits give low values 1 | locus YLR357W, strain rsc2, hits give low values 0.984 | locus YLR370C, strain arc18, hits give low values 0.989 | locus YLR371W, strain rom2, hits give low values 1.05 | locus YLR384C, strain iki3, hits give low values 0.995 | locus YLR418C, strain cdc73, hits give low values 1.02 | locus YML016C, strain PPZ1, hits give low values 1.02 | locus YML032C, strain rad52, hits give low values 0.997 | locus YML120C, strain ndi1, hits give low values 0.999 | locus YML124C, strain tub3, hits give low values 1.02 | locus YMR058W, strain fet3, hits give low values 0.98 | locus YMR078C, strain ctf18, hits give low values 1.01 | locus YMR125W, strain sto1, hits give low values 0.984 | locus YMR129W, hits give low values 1.01 | locus YMR205C, strain PFK2, hits give low values 1.06 | locus YMR223W, strain ubp8, hits give low values 1.02 | locus YMR231W, strain pep5, hits give low values 0.996 | locus YMR307W, strain GAS1, hits give low values 1.09 | locus YNL067W, strain RPL9B, hits give low values 1.01 | locus YNL071W, strain lat1, hits give low values 1.01 | locus YNL153C, strain GIM3, hits give low values 1.01 | locus YNL183C, strain NPR1, hits give low values 0.949 | locus YNL209W, strain ssb2, hits give low values 1.01 | locus YNL233W, strain BNI4, hits give low values 1.04 | locus YNL248C, strain rpa49, hits give low values 0.974 | locus YNL250W, strain rad50, hits give low values 1.07 | locus YNL271C, strain bni1, hits give low values 1.01 | locus YNL298W, strain CLA4, hits give low values 0.997 | locus YNL307C, strain MCK1, hits give low values 1.03 | locus YNL322C, strain KRE1 (second series), hits give low values 1 | locus YNL322C, strain KRE1, hits give low values 1 | locus YNR049C, strain mso1, hits give low values 1 | locus YNR052C, strain pop2, hits give low values 1.04 | locus YOL006C, strain TOP1, hits give low values 1.09 | locus YOL012C, strain htz1 0.887 | locus YOL147C, strain pex11, hits give low values 1.02 | locus YOR001W, strain rrp6, hits give low values 0.954 | locus YOR061W, strain CKA2, hits give low values 1.02 | locus YOR069W, strain VPS5, hits give low values 0.999 | locus YOR070C, strain gyp1, hits give low values 1.01 | locus YOR080W, strain dia2, hits give low values 1 | locus YOR083W, strain WHI5, hits give low values 1.06 | locus YOR106W, strain vam3, hits give low values 1.01 | locus YOR136W, strain idh2, hits give low values 1.01 | locus YOR144C, strain elg1, hits give low values 1.01 | locus YOR184W, strain ser1, hits give low values 1 | locus YOR231W, strain MKK1, hits give low values 1.01 | locus YOR265W, strain rbl2, hits give low values 0.996 | locus YOR270C, strain vph1, hits give low values 1.07 | locus YOR290C, strain snf2, hits give low values 0.995 | locus YOR316C, strain cot1, hits give low values 1.01 | locus YPL051W, strain arl3, hits give low values 0.995 | locus YPL055C, strain LGE1, hits give low values 1.07 | locus YPL078C, strain atp4, hits give low values 1.01 | locus YPL106C, strain sse1, hits give low values 0.98 | locus YPL240C, strain hsp82, hits give low values 0.995 | locus YPL241C, strain CIN2, hits give low values 1.02 | locus YPL256C, strain CLN2, hits give low values 0.994 | locus YPR119W, strain clb2, hits give low values 1.01 | locus YPR141C, strain kar3, hits give low values 1.01 | locus YPR163C, strain tif3, hits give low values 1.02 | locus YPR167C, strain met16, hits give low values 1.02 | strain wtn01, hits give low values 1.01
